Assay results: PubChem BioAssay (EPA / NIEHS)
Active and inactive are the calls of the source. The calls were made as follows: active = hit-call score of the fitted dose curve at least 0.9, where 1 is the maximum; inactive = score below 0.9.

Legend:
[1] = ATG_E_Box_CIS: Attagene CIS-FACTORIAL HepG2 Assay for human Enhancer Box (E-box) (AID 2282936); conditions: HepG2 E-box cis-reporter transcription, actives raise or lower the signal
Outline: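 E-box-driven reporter transcripts measured in transiently transfected HepG2 after 24 h exposure: RNA reverse-transcribed, PCR-amplified, fluorescently labelled, digested and resolved by capillary electrophoresis. Gain or loss relative to DMSO.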

[2] = ATG_M_61_CIS: Attagene CIS-FACTORIAL HepG2 Assay for M61 Transcription Factor (Internal Marker) (AID 2282937); conditions: HepG2 Attagene CIS-FACTORIAL M61 internal marker reporter; actives raise or lower the signal
Outline: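 Cells were transfected with reporter units under cis-regulatory promoters, treated with chemicals for 24 h, then lysed for RNA. Reporter transcripts were quantified by RT-PCR and capillary electrophoresis, and activity was fitted bidirectionally against DMSO.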

[3] = ATG_EGR_CIS: Attagene CIS-FACTORIAL HepG2 Assay for human Early Growth Response 1 (EGR1) (AID 2282938); conditions: HepG2 Attagene CIS-FACTORIAL EGR reporter mRNA; actives raise or lower the signal
Outline: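 Endogenous TF activity in HepG2 liver cells was gauged through cis-promoter reporter constructs transiently transfected. After 24 h dosing, reporter mRNA was quantified by RT-PCR and capillary electrophoresis, and curves fitted in both directions versus DMSO.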

[4] = ATG_M_19_CIS: Attagene CIS-FACTORIAL HepG2 Assay for M19 Transcription Factor (Internal Marker) (AID 2282939); conditions: HepG2 Attagene CIS-FACTORIAL M19 internal marker reporter; actives raise or lower the signal
Outline: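 Following a 24 h exposure, RNA from transfected HepG2 cells was reverse-transcribed, PCR-amplified with reporter-specific primers, end-labelled with 6-FAM and HpaI-digested before capillary separation. Values represent gain or loss versus DMSO.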

[5] = ATG_Ets_CIS: Attagene CIS-FACTORIAL HepG2 Assay for human Erythroblast Transformation Specific (ETS) (AID 2282941); conditions: HepG2 ETS cis-reporter transcription, actives raise or lower the signal
Outline: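 Cis-regulated reporter mRNA induction in HepG2 (transient transfection), 24 h exposure, RT-PCR plus capillary electrophoresis detection; DMSO serves as negative control and baseline.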

[6] = biological target: Hepatocyte nuclear factor 3-beta (Homo sapiens) (UniProt Q9Y261); assay: ATG_FoxA2_CIS: Attagene CIS-FACTORIAL HepG2 Assay for human Forkhead box A2 (FOXA2) (AID 2282942); conditions: HepG2 cis-reporter transcription factor activity, 24 h; actives raise or lower the signal
Outline: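 Endogenous transcription factor activity was read in HepG2 cells carrying transiently transfected cis-promoter reporter units. After 24 h dosing, reporter mRNA was quantified by RT-PCR and capillary electrophoresis, and values fitted bidirectionally versus DMSO.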

[7] = ATG_FoxO_CIS: Attagene CIS-FACTORIAL HepG2 Assay for human Forkhead box O (FoxO) (AID 2282943); conditions: HepG2 Attagene cis-reporter, FoxO element, mRNA; actives raise or lower the signal
Outline: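 Endogenous transcription factor activity read from multiplexed cis-promoter reporter transcripts in transiently transfected HepG2, 24 h after dosing. Reporter RNA measured via RT-PCR plus capillary electrophoresis of FAM-labeled products; gain or loss relative to DMSO.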

[8] = ATG_GLI_CIS: Attagene CIS-FACTORIAL HepG2 Assay for human Zinc Finger Protein GLI1 (AID 2282945); conditions: HepG2, Attagene cis-factorial reporter mRNA, GLI element; actives raise or lower the signal
Outline: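 Bidirectional curve fits relative to DMSO, using reporter mRNA levels from RT-PCR plus capillary electrophoresis. Cells were HepG2 transiently carrying cis-regulated reporter constructs, harvested 24 h after dosing.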

[9] = ATG_ISRE_CIS: Attagene CIS-FACTORIAL HepG2 Assay for human Interferon Regulatory Factor 1 (IRF1) binding to an Interferon-Stimulated Response Element (ISRE) (AID 2282948); conditions: HepG2 ISRE cis-reporter (Attagene), mRNA transcription readout; actives raise or lower the signal
Outline: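 Multiplexed mRNA reporter readout in human liver HepG2 cells: cis-element-driven reporters transfected, compound added for 24 h, transcripts amplified, fluorescently labelled and sized by capillary electrophoresis; curve fitting bidirectional against DMSO.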

[10] = ATG_M_32_CIS: Attagene CIS-FACTORIAL HepG2 Assay for M32 Transcription Factor (Internal Marker) (AID 2282949); conditions: HepG2 Attagene cis-factorial M32 reporter, mRNA; actives raise or lower the signal;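 also: background control marker of the multiplexed CIS panel rather than a real target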
Outline: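 HepG2 transfectants (cis-regulated reporter transcription units) dosed 24 h. Reporter mRNA by RT-PCR plus CE, analysed as gain or loss relative to DMSO.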

[11] = ATG_M_06_CIS: Attagene CIS-FACTORIAL HepG2 Assay for M06 Transcription Factor (Internal Marker) (AID 2282950); conditions: HepG2 Attagene CIS-FACTORIAL M06 internal marker reporter; actives raise or lower the signal
Outline: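 Fluorescence-labelled RT-PCR products from cis-promoter reporter units, cut with HpaI and resolved by capillary electrophoresis, give the signal. Cells are human HepG2, dosed for 24 h. Serves as background control, fitted relative to DMSO.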

[12] = biological target: Hypoxia-inducible factor 1-alpha (Homo sapiens) (UniProt Q16665); assay: ATG_HIF1a_CIS: Attagene CIS-FACTORIAL HepG2 Assay for human Hypoxia Inducible Factor 1 (HIF1A) (AID 2282951); conditions: HepG2 Attagene cis-factorial HIF1a reporter transcription; actives raise or lower the signal
Outline: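 Measures endogenous transcription-factor activity through cis-regulated reporter mRNA in HepG2. Cells dosed 24 h; transcripts quantified by RT-PCR with 6-FAM-labelled products separated by capillary electrophoresis; DMSO serves as negative control.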

[13] = biological target: Hepatocyte nuclear factor 6 (Homo sapiens) (UniProt Q9UBC0); assay: ATG_HNF6_CIS: Attagene CIS-FACTORIAL HepG2 Assay for human Hepatocyte Nuclear Factor 6 (HNF6) (AID 2282952); conditions: HepG2 Attagene cis-factorial HNF6 reporter transcription; actives raise or lower the signal
Outline: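 Endogenous transcription factor activity in human HepG2 liver cells was captured through cis-regulated reporter constructs. After 24 h treatment, reporter mRNA was measured by RT-PCR with capillary electrophoresis, and activity was fitted in both directions relative to DMSO.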

[14] = biological target: Heat shock factor protein 1 (Homo sapiens) (UniProt Q00613); assay: ATG_HSE_CIS: Attagene CIS-FACTORIAL HepG2 Assay for human Heat Shock Transcription Factor 1 (HSE) (AID 2282953); conditions: HepG2 HSE cis-reporter, Attagene RNA transcription; actives raise or lower the signal
Outline: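 After a 24 h incubation with test chemical, transfected HepG2 cells were harvested for RNA; reporter transcripts were measured by RT-PCR and capillary electrophoresis. Values reflect gain or loss of signal relative to DMSO.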

[15] = ATG_MRE_CIS: Attagene CIS-FACTORIAL HepG2 Assay for human Metal Responsive Element (MRE) (AID 2282954); conditions: HepG2 MRE cis-reporter transcription, Attagene multiplex; actives raise or lower the signal
Outline: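 Endogenous MRE-dependent transcription read as reporter mRNA in transiently transfected human HepG2 cells at 24 h. RNA reverse-transcribed, PCR-amplified, labelled and resolved by capillary electrophoresis; gain or loss relative to DMSO.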

[16] = ATG_PBREM_CIS: Attagene CIS-FACTORIAL HepG2 Assay for human Phenobarbital-responsive Enhancer Module (PBREM) (AID 2282955); conditions: HepG2 PBREM cis-reporter, Attagene multiplexed transcription; actives raise or lower the signal
Outline: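 Fluorescence of labelled reporter cDNA fragments, resolved by capillary electrophoresis, gives mRNA induction in transfected HepG2 cells treated for 24 h; DMSO serves as negative control and baseline.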

[17] = biological target: Paired box protein Pax-6 (Homo sapiens) (UniProt P26367); assay: ATG_Pax6_CIS: Attagene CIS-FACTORIAL HepG2 Assay for human Paired Box 6 (PAX6) (AID 2282956); conditions: HepG2 CIS-FACTORIAL PAX6 reporter transcription, RNA readout; actives raise or lower the signal
Outline: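 Fluorescent RT-PCR products separated by capillary electrophoresis report PAX6-linked promoter mRNA in HepG2 cells 24 h post-dose. Curves fitted bidirectionally, DMSO as negative control.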

[18] = ATG_GRE_CIS: Attagene CIS-FACTORIAL HepG2 Assay for human Glucocorticoid Response Elements (GRE) (AID 2282947); conditions: HepG2 GRE cis-reporter, Attagene multiplex mRNA; actives raise or lower the signal
Outline: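 Reporter transcripts read by RT-PCR with capillary electrophoresis fluorescence after a 24 h chemical exposure of HepG2 cells transiently transfected with multiple cis-element reporter units. Gain or loss fitted against DMSO.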

Measured: AC50

Heat shock factor protein 1 (Homo sapiens), sequence (Q00613 whole entry, looked up): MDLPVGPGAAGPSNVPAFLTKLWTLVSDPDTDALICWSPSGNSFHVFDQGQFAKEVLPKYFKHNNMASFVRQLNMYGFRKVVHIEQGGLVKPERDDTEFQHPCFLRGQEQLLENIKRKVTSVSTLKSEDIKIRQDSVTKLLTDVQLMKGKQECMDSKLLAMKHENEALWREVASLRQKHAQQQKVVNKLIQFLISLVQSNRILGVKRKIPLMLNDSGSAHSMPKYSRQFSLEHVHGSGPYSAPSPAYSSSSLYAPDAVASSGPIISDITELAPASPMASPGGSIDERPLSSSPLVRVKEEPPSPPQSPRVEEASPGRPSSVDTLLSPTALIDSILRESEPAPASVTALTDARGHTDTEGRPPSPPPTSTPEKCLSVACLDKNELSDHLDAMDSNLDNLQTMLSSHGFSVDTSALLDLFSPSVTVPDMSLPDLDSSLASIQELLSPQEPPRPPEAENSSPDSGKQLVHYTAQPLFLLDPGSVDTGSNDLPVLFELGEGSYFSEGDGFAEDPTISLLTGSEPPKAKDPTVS
Hypoxia-inducible factor 1-alpha (Homo sapiens), sequence (Q16665 whole entry, looked up): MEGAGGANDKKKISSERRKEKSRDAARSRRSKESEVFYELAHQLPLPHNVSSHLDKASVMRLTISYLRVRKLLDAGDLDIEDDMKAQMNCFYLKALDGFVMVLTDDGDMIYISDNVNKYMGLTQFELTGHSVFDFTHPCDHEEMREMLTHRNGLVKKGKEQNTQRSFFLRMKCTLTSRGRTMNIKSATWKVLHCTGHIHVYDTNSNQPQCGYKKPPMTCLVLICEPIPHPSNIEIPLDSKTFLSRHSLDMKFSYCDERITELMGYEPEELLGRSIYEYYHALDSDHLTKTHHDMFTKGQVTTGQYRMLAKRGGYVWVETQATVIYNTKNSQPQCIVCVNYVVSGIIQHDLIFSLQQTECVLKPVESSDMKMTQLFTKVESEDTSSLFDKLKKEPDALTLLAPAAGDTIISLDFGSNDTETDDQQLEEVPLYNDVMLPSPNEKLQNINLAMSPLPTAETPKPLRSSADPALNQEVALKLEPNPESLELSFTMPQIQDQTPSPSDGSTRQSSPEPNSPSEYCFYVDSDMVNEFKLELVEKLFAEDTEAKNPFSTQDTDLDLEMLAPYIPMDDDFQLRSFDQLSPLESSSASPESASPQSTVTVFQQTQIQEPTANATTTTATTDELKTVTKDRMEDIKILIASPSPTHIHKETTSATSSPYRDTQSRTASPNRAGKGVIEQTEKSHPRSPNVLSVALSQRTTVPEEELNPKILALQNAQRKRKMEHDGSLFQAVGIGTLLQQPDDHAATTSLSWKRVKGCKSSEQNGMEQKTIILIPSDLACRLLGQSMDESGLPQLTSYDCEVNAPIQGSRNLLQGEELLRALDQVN
Paired box protein Pax-6 (Homo sapiens), sequence (P26367 whole entry, looked up): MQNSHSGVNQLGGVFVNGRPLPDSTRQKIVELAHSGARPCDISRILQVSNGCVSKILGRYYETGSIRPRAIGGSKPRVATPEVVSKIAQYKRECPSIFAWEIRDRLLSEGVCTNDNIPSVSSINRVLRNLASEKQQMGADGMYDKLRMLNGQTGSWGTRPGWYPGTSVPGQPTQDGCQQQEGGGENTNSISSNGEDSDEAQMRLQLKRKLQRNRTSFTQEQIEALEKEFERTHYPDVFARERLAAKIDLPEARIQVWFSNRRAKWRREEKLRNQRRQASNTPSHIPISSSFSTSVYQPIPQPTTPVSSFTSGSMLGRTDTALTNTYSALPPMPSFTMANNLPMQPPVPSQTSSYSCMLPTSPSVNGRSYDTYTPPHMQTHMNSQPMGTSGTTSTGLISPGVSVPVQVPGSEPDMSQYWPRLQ
Hepatocyte nuclear factor 3-beta (Homo sapiens), sequence (Q9Y261 whole entry, looked up): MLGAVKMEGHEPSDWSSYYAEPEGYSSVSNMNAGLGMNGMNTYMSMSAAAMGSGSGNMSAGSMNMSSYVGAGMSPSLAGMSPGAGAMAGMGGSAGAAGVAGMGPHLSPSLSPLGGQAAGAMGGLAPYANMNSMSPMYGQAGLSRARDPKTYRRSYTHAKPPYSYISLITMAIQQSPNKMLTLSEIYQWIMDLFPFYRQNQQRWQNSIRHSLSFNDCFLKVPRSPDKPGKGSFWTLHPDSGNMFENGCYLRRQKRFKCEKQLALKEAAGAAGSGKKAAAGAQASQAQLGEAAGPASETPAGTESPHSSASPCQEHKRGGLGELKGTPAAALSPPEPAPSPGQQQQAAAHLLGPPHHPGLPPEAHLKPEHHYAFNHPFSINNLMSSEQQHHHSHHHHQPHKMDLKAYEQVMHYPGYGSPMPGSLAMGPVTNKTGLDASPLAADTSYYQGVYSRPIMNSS
Hepatocyte nuclear factor 6 (Homo sapiens), sequence (Q9UBC0 whole entry, looked up): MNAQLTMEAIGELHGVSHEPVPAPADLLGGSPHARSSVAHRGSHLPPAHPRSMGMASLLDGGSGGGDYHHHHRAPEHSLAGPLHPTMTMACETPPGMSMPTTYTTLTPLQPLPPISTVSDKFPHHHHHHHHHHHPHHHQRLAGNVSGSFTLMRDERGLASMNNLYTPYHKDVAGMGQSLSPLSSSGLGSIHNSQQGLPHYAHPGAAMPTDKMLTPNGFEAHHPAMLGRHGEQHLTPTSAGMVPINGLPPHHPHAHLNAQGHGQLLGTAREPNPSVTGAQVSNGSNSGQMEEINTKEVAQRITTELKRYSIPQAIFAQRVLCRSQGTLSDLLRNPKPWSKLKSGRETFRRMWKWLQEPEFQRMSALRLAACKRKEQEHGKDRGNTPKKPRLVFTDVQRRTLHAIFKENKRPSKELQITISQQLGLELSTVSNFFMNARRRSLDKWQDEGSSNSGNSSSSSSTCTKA

CC(C)(C)OOC(C)(C)CCC(C)(C)OOC(C)(C)C
not listed: [18]
inactive: all other assays above

Clc1ccc(Cl)c(Cl)c1
not listed: [14] | [17] | [18]
inactive: all other assays above

Cn1cc(-c2ccccc2)c(=O)c(-c2cccc(C(F)(F)F)c2)c1
active: [1] 55 µM | [9] 61.1 µM
not listed: [14] | [16]
inactive: all other assays above

N#CC(Br)(Br)C(N)=O
not listed: [14] | [16] | [18]
inactive: all other assays above

COC(=O)Nc1nc2ccccc2[nH]1
not listed: [16] | [18]
inactive: all other assays above

Oc1ccc2ccc3cccc4ccc1c2c34
active: [12] 0.00117 µM
not listed: [14]
inactive: all other assays above

CCC12COCN1COC2
not listed: [16] | [18]
inactive: all other assays above

c1ccc2c(c1)-c1cccc3cccc-2c13
active: [4] 0.00801 µM | [10] 0.00928 µM
not listed: [16] | [18]
inactive: all other assays above

O=C(Nc1ccccc1)c1ccccc1I
not listed: [17] | [18]
inactive: all other assays above

CCCCCOC(=O)c1ccccc1C(=O)OCCCCC
active: [15] 151 µM
not listed: [14] | [18]
inactive: all other assays above
